High-throughput results (PubChem BioAssay)
Hits are enriched below; roughly 0.51% of the tested compounds scored in any of these assays.
AddAB inh – growth inhibition of E. coli expressing H. pylori AddAB, primary screen, AddAB inhibitor project, absorbance | AID 435030, 2010 | 330,000 compounds, 0.29% hits | inhibition, % at 11.9 µM; in the data active means inhibition above about 12%;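 further: 0% = vehicle wells of infected cells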
E coli growth-1 – E. coli growth inhibition, primary screen, OD600 | Escherichia coli growth, 23 h; stronger effect = lower value | OD600 absorbance (no concentration beside the values) | 330,000 compounds, 0.21% hits;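 active means OD600 absorbance below the run mean of sample wells minus 3.6 SD, in any replicate, cut at about 0.56 in these data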
Tat export inh – E. coli Tat export inhibitors, primary screen, MC4100, TorA-mCherry reporter, fluorescence, single point | inhibition, % at 10 µM | 340,000 compounds, 0.036% hits;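 active means mean replicate inhibition at least 50% and at least half of replicates individually reaching 50%; inconclusive means only one of the two criteria met; inactive means neither criterion met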;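 further: exported cargo escapes ClpAP degradation while cytoplasmic cargo is degraded and loses fluorescence; 0% = median of neutral control wells and 100% = median of NaSCN control wells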
phage Ecoli inh – growth loss of phage-infected E. coli, primary screen, RecBCD inhibitor project, absorbance, with phage, HTS. inhibition, % at 11.9 µM. 360,000 compounds, 0.26% hits. AID 651602, 2012; in the data active means inhibition above about 11%
E coli growth-2 – E. coli V3065 growth inhibition, primary screen, counter-screen for AddAB inhibitor project, absorbance, OD600; 18 h; inhibition, % at 11.9 µM; 330,000 compounds, 0.27% hits; AID 449728, 2010;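 active means inhibition above the campaign's mean inhibition across all tested compounds plus 3 SD, cut at about 9.9% in these data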;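 further: uninfected addAB+ strain grown without phage in ampicillin broth; 0% = DMSO wells and 100% = ciprofloxacin 0.95 µg/ml wells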
RecBCD conf – growth loss of phage-infected RecBCD+ E. coli, confirmation, RecBCD inhibitor project, absorbance, E. coli V66, T4 gene 2 phage | shares compounds with phage Ecoli inh | E. coli V66 + T4 2- phage, growth OD | inhibition, % at 11.9 µM | 890 compounds, 45% hits | AID 651982, 2013;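 active means mean inhibition over triplicates exceeding the hit threshold derived in the original primary screen, cut at about 11% in these data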
Ecoli viability – E. coli viability inhibition, counter-screen for RecBCD inhibitor project, absorbance, high throughput; shares compounds with phage Ecoli inh; absorbance (OD) growth; inhibition, % at 11.9 µM; 890 compounds, 29% hits; AID 651983, 2013; in the data active means inhibition above about 20%;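 further: E. coli strain V66 grown with compound alone and no phage infection; 0% = bacteria with DMSO vehicle only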
AddAB phage OD – growth loss of phage-infected AddAB-carrying E. coli, confirmation, counter-screen for RecBCD inhibitor project, absorbance, E. coli V3065, T4 phage; shares compounds with phage Ecoli inh; E. coli expressing H. pylori AddAB + T4 phage, OD growth; gene 2 mutant T4, recBCD-deleted host; inhibition, % at 11.9 µM; 890 compounds, 45% hits; AID 651984, 2013;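 active means mean inhibition above the solvent-only control wells' mean plus 3 SD, cut at about 22% in these data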;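 further: higher means less bacterial growth from phage killing when AddAB is blocked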
Starred values were filed as active, the others as inactive; ? = inconclusive; . = no result given; ! = repeats disagree.

SMILES	AddAB inh	E coli growth-1	Tat export inh	phage Ecoli inh	E coli growth-2	RecBCD conf	Ecoli viability	AddAB phage OD
Nc1c(Cl)ncnc1N/N=C/c1cccnc1	0	.	6	3	0	.	.	.
CC1C(Sc2ccccc2)CC(=O)OC1c1ccc(-c2ccccc2)cc1 (stereo unspecified)	.	0.7	.	.	.	.	.	.
CCOc1ccc(C(=O)/C=C/c2ccc(OC)c(OC)c2)cc1	1	0.68	4	1	-1	.	.	.
COC(=O)c1ccc(NC(=O)Nc2cccc(F)c2)cc1	9	0.6	0	12*	6	4	4	0
O=Cc1cc(N=Nc2ccccc2Cl)ccc1O	7	0.68	0	12*	7	5	7	1
CCC1=C(OC(=O)N(CC)CC)N2C(=O)OC(=NCC(=O)OC)[C@]2(Cc2ccccc2)C2C1=CCC1C(=O)N(c3ccccc3)C(=O)C12 (stereo partly specified)	.	0.71	.	.	.	.	.	.
O=[N+]([O-])c1ccc(C=NN2CCNC2=S)o1	.	.	.	101*	.	101*	102*	101*
O=C(NNC(=O)c1cc2ccccc2cc1O)NC1CCCCC1	.	0.73	2	13*	.	9	9	5
O=C(COc1ccccc1)NN=Cc1ccc([N+](=O)[O-])o1	.	0.55	.	.	.	.	.	.
Cc1ccc(/C=C/C(=O)c2ccccc(=O)c2O)c(C)c1	7	0.67	1	13*	2	4	6	1
CCN(CC)CC1CN(N=Cc2ccc([N+](=O)[O-])o2)C(=O)O1 (stereo unspecified)	.	0.064*	-9	39*	.	41*	59*	102*
COc1ccc(C(NC(C)=O)c2cc(Cl)c3cccnc3c2O)cc1 (stereo unspecified)	10	0.68	-5	14*	20*	6	9	16
CCN(CC)S(=O)(=O)c1cccc(NC(=O)Nc2cccc(C(F)(F)F)c2)c1	9	0.64	13	11*	7	2	4	2
CC(=NNC(=O)c1ccccc1O)C1C(=O)c2ccccc2C1=O	.	0.67	.	.	.	.	.	.
COc1ccc(N(C)S(=O)(=O)c2ccc(Cl)c(C(=O)NNC(=O)c3ccccc3O)c2)cc1	.	0.63	-5	12*	.	4	5	10
COc1ccccc1C(=O)NC(CCSC)C(=O)NNC(=O)c1ccccc1O (stereo unspecified)	10	0.63	3	12*	7	3	1	6
CCCCCCC(=O)O	4	0.69	3	1	1	.	.	.
C=Cc1cnc([N+](=O)[O-])n1C	.	.	.	29*	.	19*	21*	97*
COc1ccc(-[n+]2c(C)cc(/C=C3\Sc4ccccc4N3C)cc2C)cc1	27*	0.35*	67*	22*	26*	20*	17	48*
CC(CCc1ccccc1)NC(=O)C=Cc1ccc(Cl)cc1 (stereo unspecified)	.	0.68	.	.	.	.	.	.
COc1cc(C=NO)nc(-c2ccccn2)c1	.	.	-22	39*	.	32*	41*	33*
Cn1c(SCC=Cc2ccccc2)nnc1-c1ccco1	.	0.67	.	.	.	.	.	.
CC(CC(=O)Nc1ccccn1)=NNC(=O)c1ccccc1	.	0.71	.	.	.	.	.	.
COc1cccc(C2CC=C(C(=O)O)C(c3ccccc3F)N2S(=O)(=O)c2ccc(C)cc2)c1 (stereo unspecified)	.	0.68	.	.	.	.	.	.
OCC1OC(n2cnc3c(=S)nc[nH]c32)CC1O (stereo unspecified)	.	0.71	6	18*	.	1	-2	-2
SMILES	AddAB inh	E coli growth-1	Tat export inh	phage Ecoli inh	E coli growth-2	RecBCD conf	Ecoli viability	AddAB phage OD
OCCC1CC(O)C(O)[C@]2(CCCc3ccccc3O2)O1 (stereo partly specified)	.	0.69	.	.	.	.	.	.
COc1ccc(C2CC(=O)C=C(c3ccc(OC)c(F)c3)C2)cc1 (stereo unspecified)	.	0.69	.	.	.	.	.	.
C=CC[N@@+]12CC[C@@]34c5ccccc5N5C=C6C7CC8[C@@]9(CC[N@@+]8(CC=C)CC7=CCO)c7ccccc7N(C=C(C(CC31)C(=CCO)C2)C54)C69 (stereo partly specified)	.	0.72	.	.	.	.	.	.
CCn1cc(C(=O)NCC2CCCO2)c(=O)c2cc(F)c(N3CCN(C)CC3)cc21 (stereo unspecified)	2	0.74	-3	3	2	.	.	.
NCCc1cnc[nH]1	1	0.65	-5	13*!	1	-6	-8	2
COc1cccc(OCC(=O)NNC(=O)c2ccc3ccccc3c2O)c1	.	0.71	-5	15*	.	5	7	14
CCOC(=O)C1C2COc3cc(OC)ccc3C2N2C(=O)CN(Cc3ccco3)C(=O)[C@@]12C (stereo partly specified)	.	0.69	.	.	.	.	.	.
CC(C)(C)CN1C(N)=NCC1c1ccccc1 (stereo unspecified)	.	0.69	.	.	.	.	.	.
